Measurements as given in PubChem BioAssay (NCI).
Compounds without any hit were thinned out: in the full panel of roughly 79,000, 15% have a hit. Activity calls are given as the source filed them. Cut-off read from the data, not from the text of the source: active = growth inhibition above about 70%; inactive = the rest.

Legend:
[1] = NCI Yeast Anticancer Drug Screen. Data for the wt1 strain (AID 149);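 note: 0% = growth of vehicle-treated wt1 cultures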; conditions: S. cerevisiae wt1 strain (SPY 50644) growth inhibition, hits give high values
Outline: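 Readout: yeast growth inhibition, normalised to vehicle controls, in the wt1 strain exposed to test compounds.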

[2] = NCI Yeast Anticancer Drug Screen. Data for the rad50EPP+ strain (AID 151);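 note: 0% = growth of vehicle-treated control cultures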; conditions: S. cerevisiae rad50 mutant strain, hits give high values
Outline: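 Genetically defined yeast (rad50EPP+, DNA damage repair alteration) is grown with compound, and inhibition of growth is expressed relative to vehicle-treated controls.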

[3] = NCI Yeast Anticancer Drug Screen. Data for the mgt1 strain (AID 153); conditions: S. cerevisiae mgt1 mutant growth inhibition, hits give high values
Outline: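 In the mgt1 strain, test compounds were added and growth inhibition was determined relative to vehicle-treated controls.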

[4] = NCI Yeast Anticancer Drug Screen. Data for the rad50 strain (AID 155);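 note: 0% = growth of vehicle-only cultures of the same strain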; conditions: S. cerevisiae rad50 strain growth inhibition, hits give high values
Outline: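 Compounds were tested on a yeast strain with an engineered DNA damage repair alteration; the reported value is growth inhibition normalised to vehicle treatment.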

[5] = NCI Yeast Anticancer Drug Screen. Data for the mec2-1 strain (AID 157); conditions: S. cerevisiae mec2-1 strain, hits give high values
Outline: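 Each compound was tested on mec2-1 yeast, a strain altered in DNA damage repair or cell cycle control. Growth inhibition is reported relative to vehicle.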

[6] = NCI Yeast Anticancer Drug Screen. Data for the rad14 strain (AID 159);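 note: 0% = growth of vehicle-treated control cultures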; conditions: S. cerevisiae rad14 strain growth inhibition, hits give high values
Outline: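 Compound-treated yeast with a defined DNA-repair lesion; growth inhibition normalised to vehicle-treated cultures.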

[7] = NCI Yeast Anticancer Drug Screen. Data for the sgs1 mgt1 strain (AID 161);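 note: 0% = growth of cultures given vehicle only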; conditions: S. cerevisiae sgs1 mgt1 strain, hits give high values
Outline: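 Mutant yeast exposed to compound; growth scored against vehicle-only wells.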

[8] = NCI Yeast Anticancer Drug Screen. Data for the CLN2oe strain (AID 163);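 note: 0% = growth of vehicle-only control cultures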; conditions: S. cerevisiae CLN2oe strain, hits give high values
Outline: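 First, the altered yeast strain was treated with each compound; second, its growth was measured; finally, inhibition was derived by comparison with vehicle controls.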

[9] = NCI Yeast Anticancer Drug Screen. Data for the cln2 rad14 strain (AID 165);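 note: 0% = growth equal to vehicle treated cultures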; conditions: S. cerevisiae cln2 rad14 strain, hits give high values
Outline: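 Test compounds were added to cln2 rad14 yeast cultures; inhibition of growth was then determined by comparison with vehicle treatment.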

[10] = NCI Yeast Anticancer Drug Screen. Data for the bub3 strain (AID 167); conditions: S. cerevisiae bub3 mutant strain, hits give high values
Outline: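 Growth of a checkpoint-deficient yeast mutant is measured after compound exposure. Values represent inhibition relative to vehicle.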

[11] = NCI Yeast Anticancer Drug Screen. Data for the wt2 strain (AID 169);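 note: 0% = growth of vehicle-treated yeast cultures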; conditions: S. cerevisiae wt2 strain growth inhibition, hits give high values
Outline: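 The panel's yeast strains carry defined changes in DNA repair or cell cycle genes. Each strain is grown with compound, and growth loss is scored relative to vehicle.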

[12] = NCI Yeast Anticancer Drug Screen. Data for the mlh1 strain (AID 171);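 note: 0% = growth of vehicle-treated control cultures of the same strain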; conditions: S. cerevisiae mlh1 strain growth inhibition, hits give high values
Outline: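 Inhibition values reflect reduced yeast growth in the presence of compound, referenced to vehicle controls, using a strain chosen for its alteration in DNA repair or cell cycle control.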

[13] = NCI Yeast Anticancer Drug Screen. Data for the sgs1 strain (AID 173);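 note: 0% = growth of vehicle-only control cultures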; conditions: S. cerevisiae sgs1 mutant, hits give high values
Outline: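 Vehicle-treated cultures served as reference for growth inhibition of a yeast strain altered in DNA damage repair or cell cycle control after compound exposure.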

[14] = NCI Yeast Anticancer Drug Screen. Data for the mlh1 rad18 strain (AID 175); conditions: S. cerevisiae mlh1 rad18 strain growth inhibition, hits give high values
Outline: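 Inhibition values reflect reduced growth of mutant yeast versus vehicle-treated controls following compound exposure; the mutations affect DNA damage repair.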

[15] = NCI Yeast Anticancer Drug Screen. Data for the rad18 strain (AID 177); conditions: S. cerevisiae rad18 mutant growth inhibition, hits give high values
Outline: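 Steps: expose repair-mutant yeast to compound; measure growth; express as inhibition relative to vehicle control.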

[16] = at 5.0 µM (retest, dose inferred, filed as 0.5)
[17] = at 50.0 µM (retest, dose inferred, filed as 5.0)

Measured: growth inhibition

[N-]=[N+]=NC1CC(n2ccc(=O)[nH]c2=O)OC1COC(c1ccccc1)(c1ccccc1)c1ccccc1 (stereo not drawn)
active: [1]; at 33.0 µM 89% | [1]; at 100.0 µM 91% | [3]; at 33.0 µM 76% | [3]; at 100.0 µM 80% | [4]; [16] 76% | [4]; at 33.0 µM 93% | [4]; [17] 82% | [4]; at 100.0 µM 83% | [5]; at 33.0 µM 86% | [5]; [17] 79% | [5]; at 50.0 µM 89.7% | [5]; at 100.0 µM 85% | [6]; at 33.0 µM 77% | [6]; at 100.0 µM 81% | [7]; [17] 80% | [8]; at 33.0 µM 89% | [8]; at 100.0 µM 80% | [9]; [17] 81% | [9]; at 50.0 µM 88.9% | [10]; at 33.0 µM 85% | [10]; [17] 76% | [10]; at 50.0 µM 89.8% | [10]; at 100.0 µM 83% | [11]; at 33.0 µM 81% | [11]; at 100.0 µM 80% | [12]; at 33.0 µM 71% | [12]; at 100.0 µM 77% | [13]; at 33.0 µM 84% | [13]; at 100.0 µM 86% | [14]; [16] 74% | [14]; [17] 86% | [15]; at 33.0 µM 94% | [15]; at 100.0 µM 87%
inactive: [1]; at 1.2 µM 1% | [1]; at 3.7 µM 4% | [1]; at 11.0 µM 11% | [2]; at 1.2 µM 1% | [2]; at 3.7 µM 0% | [2]; at 11.0 µM 0% | [2]; at 33.0 µM -2% | [2]; at 100.0 µM -7% | [3]; at 1.2 µM 0% | [3]; at 3.7 µM 3% | [3]; at 11.0 µM 16% | [4]; at 1.2 µM 1% | [4]; at 3.7 µM 3% | [4]; at 11.0 µM 48% | [4]; at 50.0 µM 41.8% | [5]; at 1.2 µM -3% | [5]; at 3.7 µM -1% | [5]; [16] 18% | [5]; at 11.0 µM 27% | [6]; at 1.2 µM 2% | [6]; at 3.7 µM 5% | [6]; at 11.0 µM 18% | [7]; [16] 15% | [7]; at 50.0 µM 50.5% | [8]; at 1.2 µM -4% | [8]; at 3.7 µM -4% | [8]; at 11.0 µM 26% | [9]; [16] 33% | [10]; at 1.2 µM 0% | [10]; at 3.7 µM -2% | [10]; [16] 8% | [10]; at 11.0 µM 15% | [11]; at 1.2 µM 0% | [11]; at 3.7 µM -1% | [11]; at 11.0 µM 23% | [12]; at 1.2 µM 0% | [12]; at 3.7 µM 2% | [12]; at 11.0 µM 25% | [13]; at 1.2 µM 0% | [13]; at 3.7 µM 2% | [13]; at 11.0 µM 17% | [14]; at 50.0 µM 50.6% | [15]; at 1.2 µM 3% | [15]; at 3.7 µM 13% | [15]; at 11.0 µM 52%
